Measured values published in PubChem BioAssay (NCI).
About 83,000 compounds went through this panel and 20% of them were active in at least one assay; those are over-represented in the sample as a whole.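 Note: values are percent growth. 100 is the growth of untreated cells, values between 100 and 0 indicate rising inhibition; between -100 and 0 indicates cell death.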 The source made the active and inactive calls. Rule for the calls: active = growth percent below 10; inactive = the rest.

Legend:
Experiment in all cases: NCI-60 one-dose screen, 48 h (100 = growth as untreated, 0 = no growth, -100 = all killed)
Conditions in all cases: 10 µM unless noted
DU-145 prostate = tested on: DU-145 prostate
K-562 leukemia = tested on: K-562 leukemia
MALME-3M melanoma = tested on: MALME-3M melanoma
MDA-MB-231 breast = tested on: MDA-MB-231 breast
RXF 393 renal = tested on: RXF 393 renal
SF-268 CNS = tested on: SF-268 CNS
SF-295 CNS = tested on: SF-295 CNS
SF-539 CNS = tested on: SF-539 CNS
UACC-257 melanoma = tested on: UACC-257 melanoma
M14 melanoma = tested on: M14 melanoma

Measured: growth

Cc1c(-c2ccc(O)cc2)n(Cc2ccc(OCCN3CCCCCC3)cc2)c2ccc(O)cc12
inactive: DU-145 prostate 87% | MALME-3M melanoma 69.5% | MDA-MB-231 breast 82.3% | RXF 393 renal 49.9% | SF-268 CNS 74.2% | SF-295 CNS 99.1% | SF-539 CNS 61.7% | UACC-257 melanoma 81.6% | M14 melanoma 63.5%
active: K-562 leukemia -6.6%

O=C(NCc1ccc(Cl)cc1Cl)C1CCC(=O)N1c1cccs1 (stereo not given)
inactive: DU-145 prostate 108% | K-562 leukemia 108% | MALME-3M melanoma 96.3% | MDA-MB-231 breast 96.5% | RXF 393 renal 109% | SF-268 CNS 100% | SF-295 CNS 90.8% | SF-539 CNS 93.6% | UACC-257 melanoma 90.8% | M14 melanoma 104%

C=CCN=c1sc2c(n1NC(=O)c1cc3ccc1CCc1ccc(cc1)CC3)C(=O)c1ccccc1C2=O
active: DU-145 prostate -90.7% | K-562 leukemia -12.3% | MALME-3M melanoma -88.6% | MDA-MB-231 breast -6.76% | RXF 393 renal -26.3% | SF-268 CNS 8.79% | SF-539 CNS -98.3% | UACC-257 melanoma -72.6% | M14 melanoma -93.9%
inactive: SF-295 CNS 69.2%

N#Cc1c(-c2ccc(Cl)cc2)nc(NN2C(=O)c3ccccc3C2=O)nc1N1CCOCC1
inactive: DU-145 prostate 107% | K-562 leukemia 97% | MALME-3M melanoma 109% | MDA-MB-231 breast 105% | RXF 393 renal 107% | SF-268 CNS 99.3% | SF-295 CNS 101% | SF-539 CNS 101% | UACC-257 melanoma 108% | M14 melanoma 101%

C=CCSc1nnc(NC(=O)CCl)s1
inactive: DU-145 prostate 87.4% | K-562 leukemia 87.7% | MALME-3M melanoma 73.8% | MDA-MB-231 breast 89.6% | RXF 393 renal 97.5% | SF-268 CNS 91.9% | SF-295 CNS 101% | SF-539 CNS 101% | UACC-257 melanoma 79.1% | M14 melanoma 83.2%

COC(=O)c1nc(-c2ccc(C)cc2)oc1S(=O)(=O)c1cccc(OC)c1
active: MALME-3M melanoma -12.3%
inactive: DU-145 prostate 104% | K-562 leukemia 11.6% | MDA-MB-231 breast 94.1% | RXF 393 renal 77% | SF-268 CNS 92.8% | SF-295 CNS 104% | SF-539 CNS 101% | UACC-257 melanoma 97.5% | M14 melanoma 90.4%

CCOC(=O)n1ccn(C)c1=S
inactive: DU-145 prostate 112% | K-562 leukemia 103% | MALME-3M melanoma 102% | MDA-MB-231 breast 117% | RXF 393 renal 115% | SF-268 CNS 106% | SF-295 CNS 92% | SF-539 CNS 95.7% | UACC-257 melanoma 97.3% | M14 melanoma 97%

Clc1cc(Cl)c(Cl)c(-c2nnc(SCc3ccncc3Br)o2)c1
inactive: DU-145 prostate 99.9% | K-562 leukemia 69.5% | MALME-3M melanoma 100% | MDA-MB-231 breast 93.3% | RXF 393 renal 128% | SF-268 CNS 97.8% | SF-295 CNS 95.2% | SF-539 CNS 90.9% | UACC-257 melanoma 103% | M14 melanoma 97.9%

O=C(/C=C/c1cccc(Cl)c1)c1ccc(Nc2nc(Nc3ccc(F)cc3)nc(Nc3ccc(Cl)cc3)n2)cc1
inactive: DU-145 prostate 162% | K-562 leukemia 79.7% | MALME-3M melanoma 108% | MDA-MB-231 breast 110% | SF-268 CNS 163% | SF-295 CNS 61.9% | SF-539 CNS 142% | UACC-257 melanoma 100% | M14 melanoma 94.9%
active: RXF 393 renal -9.73%

O=C(O)c1ccc(-n2cc(/C=N/Nc3ccccc3)c(-c3ccc(F)cc3F)n2)cc1
inactive: DU-145 prostate 49.2% | K-562 leukemia 18.6% | MALME-3M melanoma 70.4% | MDA-MB-231 breast 41% | RXF 393 renal 92.9% | SF-268 CNS 45.8% | SF-295 CNS 77.2% | SF-539 CNS 75.3% | UACC-257 melanoma 114% | M14 melanoma 41.8%

COC1=CC(c2ccc[nH]2)=N/C1=C\c1[nH]c(C)c(C(=O)OC(C)C)c1C
inactive: DU-145 prostate 10.5%
active: K-562 leukemia 2.07% | MALME-3M melanoma -74.3% | MDA-MB-231 breast -67% | RXF 393 renal -17.7% | SF-268 CNS 6.34% | SF-295 CNS -76% | SF-539 CNS -58.6% | UACC-257 melanoma -37.7% | M14 melanoma -67.5%

C=C(CBr)[C@@H]1CC[C@]2(C(=O)O)CC[C@]3(C)[C@H](CC[C@@H]4[C@@]5(C)CCC(=O)C(C)(C)[C@@H]5CC[C@]43C)[C@@H]12
inactive: DU-145 prostate 86.1% | K-562 leukemia 50.4% | MALME-3M melanoma 89.4% | MDA-MB-231 breast 81% | RXF 393 renal 85.9% | SF-268 CNS 83.1% | SF-295 CNS 79.2% | SF-539 CNS 99.2% | UACC-257 melanoma 80.2% | M14 melanoma 80%

C#Cc1c2c(c(OC)c3c1OCO3)[C@H]([C@H]1OC(=O)c3c1ccc(OC)c3OC)N(C)CC2
inactive: DU-145 prostate 95.1% | K-562 leukemia 31.2% | MALME-3M melanoma 69.9% | MDA-MB-231 breast 87.5% | RXF 393 renal 92.3% | SF-268 CNS 90.4% | SF-295 CNS 77.7% | SF-539 CNS 96.3% | UACC-257 melanoma 82.8% | M14 melanoma 71.4%

Oc1ccc(Cl)cc1/C=N\NC(=S)N/N=C/c1cc(Cl)ccc1O
inactive: DU-145 prostate 58.3% | K-562 leukemia 22.1% | MALME-3M melanoma 23.4% | MDA-MB-231 breast 37.2% | RXF 393 renal 42.6% | SF-268 CNS 40.6% | SF-295 CNS 11% | SF-539 CNS 20% | UACC-257 melanoma 21.8% | M14 melanoma 27.1%

CCOC(=O)n1cc(-c2nonc2-c2cn(C(=O)OCC)c3ccc(Br)cc23)c2ccccc21
inactive: DU-145 prostate 93.9% | K-562 leukemia 78% | MALME-3M melanoma 83% | MDA-MB-231 breast 74% | RXF 393 renal 94.2% | SF-268 CNS 82% | SF-295 CNS 72.4% | SF-539 CNS 98.4% | UACC-257 melanoma 93.6% | M14 melanoma 78.8%

O=c1c2ccccc2n2cnc3ccc(Cl)c1c32
inactive: DU-145 prostate 62.8% | K-562 leukemia 97.2% | MALME-3M melanoma 90.7% | MDA-MB-231 breast 90.7% | RXF 393 renal 69.8% | SF-268 CNS 86.9% | SF-295 CNS 85.9% | SF-539 CNS 88.4% | UACC-257 melanoma 95.7% | M14 melanoma 83.9%

O=C1Nc2ccc(C(=O)O)cc2/C1=N/c1nnc(Sc2ccccc2)s1
inactive: DU-145 prostate 110% | K-562 leukemia 96.2% | MALME-3M melanoma 113% | MDA-MB-231 breast 106% | RXF 393 renal 117% | SF-268 CNS 96.4% | SF-295 CNS 102% | SF-539 CNS 96.8% | UACC-257 melanoma 107% | M14 melanoma 104%

Nc1c(C(=O)Nc2ccccc2F)sc2nc3c(cc12)CCCC3
active: SF-539 CNS 6.85%
inactive: DU-145 prostate 26.8% | K-562 leukemia 14.1% | MALME-3M melanoma 62.9% | MDA-MB-231 breast 45.1% | RXF 393 renal 39.2% | SF-268 CNS 50.4% | SF-295 CNS 21.9% | UACC-257 melanoma 61.6% | M14 melanoma 33.5%

CN(c1cc2ncc(=O)[nH]c2cc1NC(N)=NCc1ccc(Cl)cc1)C1CCCCC1
inactive: DU-145 prostate 71.7% | MALME-3M melanoma 29.9% | MDA-MB-231 breast 19.9% | RXF 393 renal 37.1% | SF-268 CNS 67.9% | SF-295 CNS 95.8% | SF-539 CNS 66.4% | UACC-257 melanoma 106% | M14 melanoma 40.1%
active: K-562 leukemia 2.83%

O=c1c2cnn(-c3ccccc3)c2n2c(CN3CCOCC3)nnc2n1-c1ccccc1
inactive: DU-145 prostate 105% | K-562 leukemia 88.2% | MALME-3M melanoma 124% | MDA-MB-231 breast 106% | RXF 393 renal 119% | SF-268 CNS 104% | SF-295 CNS 98.6% | SF-539 CNS 99.2% | UACC-257 melanoma 101% | M14 melanoma 98.2%

O=C(N(c1ccccc1)c1ccccc1)n1cc(I)c2nc(Cl)nc(Cl)c21
inactive: DU-145 prostate 43.3% | K-562 leukemia 20.8% | MALME-3M melanoma 73.4% | MDA-MB-231 breast 67.6% | RXF 393 renal 40.1% | SF-268 CNS 34.3% | SF-295 CNS 48.2% | SF-539 CNS 56.8% | UACC-257 melanoma 53.7% | M14 melanoma 57.4%

CC(=O)Oc1ccc(N2C(=O)C(Cl)=C(Nc3cccc(C(F)(F)F)c3)C2=O)cc1
inactive: DU-145 prostate 101% | K-562 leukemia 90.4% | MALME-3M melanoma 102% | MDA-MB-231 breast 95.3% | RXF 393 renal 87% | SF-268 CNS 94.3% | SF-295 CNS 102% | SF-539 CNS 96.5% | UACC-257 melanoma 97.1% | M14 melanoma 105%

CCOC(=O)Cc1cnc(N/N=C(\C)c2cc3ccccc3o2)s1
inactive: DU-145 prostate 113% | K-562 leukemia 98.5% | MALME-3M melanoma 91.8% | MDA-MB-231 breast 91.4% | RXF 393 renal 107% | SF-268 CNS 98.8% | SF-295 CNS 104% | SF-539 CNS 107% | UACC-257 melanoma 98.2% | M14 melanoma 98.2%

COc1ccc(C/C(C)=C(/c2ccc(OCCN(C)C)cc2)c2ccc(OC(=O)NCc3ccccc3)cc2)cc1
inactive: DU-145 prostate 81.1% | MALME-3M melanoma 88.5% | MDA-MB-231 breast 57.9% | RXF 393 renal 60.3% | SF-268 CNS 72.9% | SF-295 CNS 88% | SF-539 CNS 88.9% | UACC-257 melanoma 75.8% | M14 melanoma 25.1%
active: K-562 leukemia -29.2%

O=C(/C=C/c1cccc(Cl)c1)c1cccc(OCCCOc2cccc(C(=O)/C=C/c3cccc(Cl)c3)c2)c1
inactive: DU-145 prostate 108% | K-562 leukemia 86.9% | MALME-3M melanoma 116% | MDA-MB-231 breast 94.9% | RXF 393 renal 104% | SF-268 CNS 98.8% | SF-295 CNS 95.1% | SF-539 CNS 106% | UACC-257 melanoma 102% | M14 melanoma 89.9%

N=C(N)c1ccc(-c2ccc(-c3ccc(Cl)cc3Cl)s2)cc1
inactive: MALME-3M melanoma 73.9% | RXF 393 renal 87.3% | SF-268 CNS 42.4% | UACC-257 melanoma 88% | M14 melanoma 41.5%
active: DU-145 prostate -24.7% | K-562 leukemia -7.11% | MDA-MB-231 breast -38% | SF-295 CNS -30.6% | SF-539 CNS -28.9%

COc1ccc(CN2c3ccccc3Sc3ccccc32)cc1F
active: RXF 393 renal 7.16% | SF-539 CNS -6.34% | M14 melanoma -3.27%
inactive: DU-145 prostate 14.1% | K-562 leukemia 11% | MALME-3M melanoma 32.6% | MDA-MB-231 breast 24.1% | SF-268 CNS 38.8% | SF-295 CNS 12.4% | UACC-257 melanoma 54.8%
